Assay results: PubChem BioAssay
For part of these data: Measured potencies and affinities stand elsewhere. The source made the active and inactive calls. Unless noted, the rule behind the calls is not given here.

Experiments:
[1] = antimalarial activity against Dd2 strain (AID 2302;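 active = growth inhibition above 50% at the single 2 µM test dose, taken to imply half-maximal potency below 2 µM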;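 note: 0% = DMSO untreated growth and 100% = chloroquine plus artemisinin killed control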); settings: P. falciparum Dd2 in RBCs, LDH growth readout, 72 h; at 2 µM; active compounds read high
[2] = HepG2 cytotoxicity, primary screen, cytotoxicity control for P. falciparum antimalarial project, cell-based, ATP luminescence (AID 2303;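 active = inhibition above 50%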;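 note: 0% = DMSO wells and 100% = digitonin-killed cells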); settings: HepG2 viability, 24-48 h, at 10 µM, active compounds read high
[3] = biological target: L-lactate dehydrogenase (Plasmodium falciparum (isolate CDC / Honduras)) (UniProt Q27743); experiment: PfLDH activity inhibition – cell lysate, 3D7 strain, counter-screen for P. falciparum growth inhibition project (AID 2304);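 note: 0% = vehicle and 100% = reference inhibitor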; settings: P. falciparum 3D7 crude extract, LDH APAD/NBT absorbance; at 2 µM; active compounds read high
[4] = inhibition of 3D7 malaria parasite growth – strain 3D7 (AID 2306);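 note: 0% = DMSO wells and 100% = chloroquine plus artemisinin control wells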; settings: P. falciparum 3D7 erythrocytic growth, LDH absorbance, 72 h; at 2 µM; active compounds read high
[5] = biological target: Calcium-dependent protein kinase 1 (Plasmodium falciparum (isolate 3D7)) (UniProt P62344); experiment: PfCDPK1 kinase inhibitors, biochemical, TCAMS library (AID 1159585; cut-off not given, nearly all actives have IC50 up to about 0.98 µM;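 note: inhibitors leave more ATP so luminescence rises with inhibition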); settings: recombinant PfCDPK1, Kinase-Glo ATP depletion luminescence
[6] = biological target: Plasmodium falciparum protein kinase 6 (PK6, PF3D7_1337100) (UniProt Q8IDW1); experiment: PfPK6 kinase inhibitors, biochemical, TCAMS library (AID 1159586); settings: recombinant PfPK6, Kinase-Glo ATP depletion luminescence
[7] = biological target: Protein kinase 7 (PK7), Plasmodium falciparum 3D7 (PF3D7_0213400) (UniProt Q7YTF7); experiment: inhibition of Plasmodium PK7 catalytic activity – biochemical, TCAMS antimalarial set, Kinase-Glo luminescence (AID 1159587); settings: recombinant PfPK7, Kinase-Glo ATP depletion luminescence
[8] = biological target: Calcium-dependent protein kinase 4 (Plasmodium falciparum (isolate 3D7)) (UniProt Q8IBS5); experiment: PfCDPK4 kinase inhibitors, biochemical, TCAMS library (AID 1159588; cut-off not given, nearly all actives have IC50 up to about 0.91 µM); settings: recombinant PfCDPK4, Kinase-Glo ATP depletion luminescence
Sequence of Calcium-dependent protein kinase 4 (Plasmodium falciparum (isolate 3D7)) (Q8IBS5 whole entry, looked up): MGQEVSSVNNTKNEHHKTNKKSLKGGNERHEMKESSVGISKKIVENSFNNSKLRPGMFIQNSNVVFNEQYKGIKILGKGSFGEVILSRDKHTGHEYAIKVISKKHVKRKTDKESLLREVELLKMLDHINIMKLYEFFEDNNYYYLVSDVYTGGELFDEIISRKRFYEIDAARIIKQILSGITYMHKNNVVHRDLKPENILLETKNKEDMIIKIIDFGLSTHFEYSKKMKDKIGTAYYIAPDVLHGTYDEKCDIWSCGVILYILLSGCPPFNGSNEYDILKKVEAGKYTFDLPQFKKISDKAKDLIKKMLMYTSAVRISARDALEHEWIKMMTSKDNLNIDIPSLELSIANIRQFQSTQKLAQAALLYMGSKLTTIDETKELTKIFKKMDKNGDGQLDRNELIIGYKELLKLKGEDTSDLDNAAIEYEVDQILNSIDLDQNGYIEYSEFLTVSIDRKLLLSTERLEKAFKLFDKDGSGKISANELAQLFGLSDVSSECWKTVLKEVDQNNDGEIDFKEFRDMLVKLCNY

Sequence of Plasmodium falciparum protein kinase 6 (PK6, PF3D7_1337100) (Q8IDW1 1-305): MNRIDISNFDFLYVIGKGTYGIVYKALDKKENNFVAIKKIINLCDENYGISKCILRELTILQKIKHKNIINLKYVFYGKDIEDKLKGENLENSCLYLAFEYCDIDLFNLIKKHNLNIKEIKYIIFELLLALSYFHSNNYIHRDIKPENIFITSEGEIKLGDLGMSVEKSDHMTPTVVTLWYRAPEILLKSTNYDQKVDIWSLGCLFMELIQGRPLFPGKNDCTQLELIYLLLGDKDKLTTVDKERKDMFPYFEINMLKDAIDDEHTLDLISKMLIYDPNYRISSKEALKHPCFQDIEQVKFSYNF
Sequence of Protein kinase 7 (PK7), Plasmodium falciparum 3D7 (PF3D7_0213400) (Q7YTF7 1-343): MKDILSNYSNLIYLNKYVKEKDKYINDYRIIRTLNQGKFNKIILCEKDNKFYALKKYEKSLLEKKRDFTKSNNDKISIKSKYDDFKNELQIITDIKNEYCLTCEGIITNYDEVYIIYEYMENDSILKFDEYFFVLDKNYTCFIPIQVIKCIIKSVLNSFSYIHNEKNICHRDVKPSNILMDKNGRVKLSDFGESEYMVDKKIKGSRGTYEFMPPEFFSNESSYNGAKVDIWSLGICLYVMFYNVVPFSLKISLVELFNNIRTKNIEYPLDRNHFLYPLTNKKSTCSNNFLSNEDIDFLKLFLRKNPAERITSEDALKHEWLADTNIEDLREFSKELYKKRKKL
Sequence of Calcium-dependent protein kinase 1 (Plasmodium falciparum (isolate 3D7)) (P62344 whole entry, looked up): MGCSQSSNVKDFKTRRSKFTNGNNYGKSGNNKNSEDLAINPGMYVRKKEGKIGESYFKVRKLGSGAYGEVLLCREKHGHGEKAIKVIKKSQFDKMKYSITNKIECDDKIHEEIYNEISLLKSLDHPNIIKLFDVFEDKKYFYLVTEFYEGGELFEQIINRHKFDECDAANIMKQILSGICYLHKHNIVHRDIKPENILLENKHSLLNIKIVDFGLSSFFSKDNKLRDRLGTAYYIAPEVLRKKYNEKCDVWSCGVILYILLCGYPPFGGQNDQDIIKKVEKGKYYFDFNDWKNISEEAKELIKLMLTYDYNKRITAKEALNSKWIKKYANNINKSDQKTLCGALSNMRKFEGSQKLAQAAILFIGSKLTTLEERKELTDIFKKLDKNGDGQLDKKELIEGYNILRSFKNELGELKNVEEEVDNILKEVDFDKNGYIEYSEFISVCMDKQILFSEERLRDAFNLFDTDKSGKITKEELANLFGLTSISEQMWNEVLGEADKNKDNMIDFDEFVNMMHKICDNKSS
Sequence of L-lactate dehydrogenase (Plasmodium falciparum (isolate CDC / Honduras)) (Q27743 whole entry, looked up): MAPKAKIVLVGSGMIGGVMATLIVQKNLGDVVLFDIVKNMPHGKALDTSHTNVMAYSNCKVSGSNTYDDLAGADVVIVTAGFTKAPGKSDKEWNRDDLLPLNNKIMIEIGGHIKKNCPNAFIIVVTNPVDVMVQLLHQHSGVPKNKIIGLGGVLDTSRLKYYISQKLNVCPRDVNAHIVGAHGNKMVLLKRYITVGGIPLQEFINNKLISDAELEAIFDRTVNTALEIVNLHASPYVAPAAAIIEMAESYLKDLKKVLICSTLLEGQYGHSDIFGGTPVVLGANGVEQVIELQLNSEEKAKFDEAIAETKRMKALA

COc1ccc(NCCCNc2ccnc3ccccc23)cc1
inactive: growth inhibition [1] 17% | inhibition [2] 34% | inhibition [3] 2% | outcome [5] | outcome [6] | outcome [7] | outcome [8]
active: growth inhibition [4] 88%

Cc1ccccc1N1CCN(c2ncc(C(=O)NC3CC3)cc2Cl)CC1
active: growth inhibition [1] 96% | growth inhibition [4] 91%
inactive: inhibition [2] 23% | inhibition [3] -2% | outcome [5] | outcome [6] | outcome [7] | outcome [8]

Cc1cc(Nc2cccc(C(F)(F)F)c2)nc(NCc2ccccc2)n1
inactive: inhibition [2] 17% | inhibition [3] 0% | outcome [5] | outcome [6] | outcome [7] | outcome [8]
active: growth inhibition [1] 95% | growth inhibition [4] 102%

Cc1ccc2nc(C)n(C3CCN(C(=O)Cc4ccc(F)c(F)c4)CC3)c2c1
inactive: inhibition [2] 4% | inhibition [3] 0% | outcome [5] | outcome [6] | outcome [7] | outcome [8]
active: growth inhibition [1] 100% | growth inhibition [4] 100%

CC[C@H](NC(=O)c1c(CN2CCC(N3CCCCC3)CC2)c(-c2ccccc2)nc2c(Cl)c(O)ccc12)c1ccccc1
active: growth inhibition [1] 66% | growth inhibition [4] 101%
inactive: inhibition [2] -1% | inhibition [3] -3% | outcome [5] | outcome [6] | outcome [7] | outcome [8]

NC(N)=Nc1nc(-c2cccc(NC(=O)NCc3ccc(OC(F)(F)F)cc3)c2)cs1
inactive: growth inhibition [1] 26% | inhibition [2] -3% | inhibition [3] 4% | outcome [5] | outcome [6] | outcome [7] | outcome [8]
active: growth inhibition [4] 100%

CCC(C)NCc1c(O)ccc2c(CNC(C)CC)c(O)ccc12 (stereo not drawn)
active: growth inhibition [4] 100%
inactive: growth inhibition [1] 31% | inhibition [2] 14% | inhibition [3] 2% | outcome [5] | outcome [6] | outcome [7] | outcome [8]

CCN1CCC(N(Cc2ccc(-c3ccc(C(F)(F)F)cc3)cc2)C(=O)Cn2c(CCc3cccc(F)c3F)cc(=O)c3ccccc32)CC1
inactive: inhibition [3] 3% | outcome [5] | outcome [6] | outcome [7] | outcome [8]
active: growth inhibition [1] 94% | inhibition [2] 100% | growth inhibition [4] 94%

COc1ccc(-c2cc(C(=O)Nc3ccc4nc(-c5ccccc5)[nH]c4c3)[nH]n2)cc1
inactive: inhibition [3] 3% | outcome [5] | outcome [6] | outcome [7] | outcome [8]
active: growth inhibition [1] 78% | inhibition [2] 77% | growth inhibition [4] 90%

CCOC(=O)c1c[nH]c2c(sc3cc(OC)ccc32)c1=O
active: growth inhibition [1] 93% | growth inhibition [4] 96%
inactive: inhibition [2] -6% | inhibition [3] 3% | outcome [5] | outcome [6] | outcome [7] | outcome [8]

Cc1cc(Nc2ccc(C)c(Cl)c2)n2nc(C(F)(F)F)nc2n1
active: growth inhibition [1] 97% | growth inhibition [4] 98%
inactive: inhibition [2] 2% | inhibition [3] 2% | outcome [5] | outcome [6] | outcome [7] | outcome [8]

NC(=O)C1CCN(Cc2ccc(-c3ccc(-c4nc5ccc(C(F)(F)F)cc5[nH]4)s3)cc2)CC1
active: growth inhibition [1] 91% | growth inhibition [4] 99%
inactive: inhibition [2] 22% | inhibition [3] -5% | outcome [5] | outcome [6] | outcome [7] | outcome [8]

O=C1CN(C(=O)CCC2CCCC2)C(c2ccc(F)cc2)c2cc(F)ccc2N1 (stereo not drawn)
active: growth inhibition [1] 75% | growth inhibition [4] 100%
inactive: inhibition [2] 12% | inhibition [3] -5% | outcome [5] | outcome [6] | outcome [7] | outcome [8]

CCCCCCCN(CCCCCCC)CCCC(=O)Nc1ccnc2ccc(OC)cc12
active: growth inhibition [1] 98% | growth inhibition [4] 100%
inactive: inhibition [2] 43% | inhibition [3] -5% | outcome [5] | outcome [6] | outcome [7] | outcome [8]

O=C(c1cccc(-c2noc(C(F)(F)F)n2)c1)N1CCN(C(=O)c2ccc3cc[nH]c3c2)CC1
inactive: inhibition [2] 15% | inhibition [3] -3% | outcome [5] | outcome [6] | outcome [7] | outcome [8]
active: growth inhibition [1] 85% | growth inhibition [4] 94%

COc1cc(NC(=O)N2CCc3ccc(OCCN(C(C)C)C(C)C)cc32)cc(C(F)(F)F)c1
inactive: inhibition [2] 6% | inhibition [3] 3% | outcome [5] | outcome [6] | outcome [7] | outcome [8]
active: growth inhibition [1] 97% | growth inhibition [4] 102%

OC(CN1CCN(Cc2ccccc2)CC1)Cn1c(-c2ccccc2)c(-c2ccccc2)c2ccccc21 (stereo not drawn)
active: growth inhibition [1] 97% | growth inhibition [4] 98%
inactive: inhibition [2] -3% | inhibition [3] -3% | outcome [5] | outcome [6] | outcome [7] | outcome [8]

CCCCCN1CCCC1CNS(=O)(=O)c1cccc(C(=O)Nc2cccc(C(F)(F)F)c2)c1 (stereo not drawn)
active: growth inhibition [4] 96%
inactive: growth inhibition [1] 12% | inhibition [2] 15% | inhibition [3] 4% | outcome [5] | outcome [6] | outcome [7] | outcome [8]

COc1c(C(=O)NC2CCN(Cc3ccccc3)C2)cnc2ccccc12 (stereo not drawn)
active: growth inhibition [4] 86%
inactive: growth inhibition [1] 12% | inhibition [2] 2% | inhibition [3] -4% | outcome [5] | outcome [6] | outcome [7] | outcome [8]

COCCOc1ccc(C(F)(F)F)cc1NC(=O)Cc1c(F)cccc1Cl
inactive: inhibition [2] 18% | inhibition [3] 2% | outcome [5] | outcome [6] | outcome [7] | outcome [8]
active: growth inhibition [1] 74% | growth inhibition [4] 88%

O=C(Cn1c(CCc2cccc(F)c2F)nc(=O)c2ccccc21)N(Cc1ccc(-c2ccc(C(F)(F)F)cc2)cc1)C1CCN(C2=NCCS2)CC1
active: growth inhibition [1] 85% | inhibition [2] 62% | growth inhibition [4] 81%
inactive: inhibition [3] 3% | outcome [5] | outcome [6] | outcome [7] | outcome [8]
